Results taken from PubChem BioAssay AID493201 (National Center for Advancing Translational Sciences (NCATS), 2011).
Inconclusive results are not listed. A number with no mark means an inactive call. Calls of active or inactive are those of the source. Calls come from the whole dose curve; as a rule, active = well fitted activation curve with a large enough effect; inconclusive = small, poorly fitted or top-dose-only effect; inactive = no such curve, though single readings can be large or run the other way.

Assay: qHTS Assay for Identifying a Potential Treatment of Ataxia-Telangiectasia: Secondary assay (no NCS) hit validation;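 note: phosphorylated KAP1 signal as a proxy for ATM-like kinase activity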; for activation: 0% is about no effect
Conditions: A-T patient fibroblasts, AlphaLISA, no DNA damage added, 90 min; series mostly up to 76.9 µM; activation: at the top concentration
Procedure, shortened: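 hTERT-immortalized A-T patient fibroblasts (F2112), 500 cells/well, exposed to compounds at up to 76.7 uM final without NCS at 37C. KAP-1 phosphorylation measured by AlphaLISA after lysis and 6 h detection at 25C.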
Potency is the fitted concentration of half-maximal effect.

Point of comparison: `CC(C)CN(CC(C)C)C(=O)c1cc2c(=O)n3ccccc3nc2s1`, “activation” value 12.9%. Against it:
- CC(C)C1CC(CCN)(c2ccccc2)CCO1 (stereo not given) — lower, -1.74%
- CCc1ccc(NC(=O)CNCc2ccc(OC)c(OC)c2)cc1 — lower, -2.15%
- COc1ccc(NC(=O)C2CC2)cc1OC1CCCC1 — lower, -2.15%
- COc1cccc(CN(C)CC(=O)NCc2ccc(F)cc2)c1OC — lower, -5.38%
- N#Cc1c(-c2ccccc2)cc(-c2ccccc2)[nH]c1=O — lower, -3.48%
- O=C1/C(=C/c2ccc(N3CCOCC3)o2)SC(=Nc2ccccc2)N1CCc1c[nH]c2ccccc12 — higher, 17.2%
- CCOc1ccc(NC2=NCC(=O)N2Cc2cccs2)cc1 — lower, 2.61%
- COc1ccc(N2CCN(C(=O)c3cc4cc(Cl)ccc4[nH]3)CC2)cc1 — lower, -8.7%
- OC(CN1CCCCC1)Cn1c2ccc(Cl)cc2c2cc(Cl)ccc21 (stereo not given) — lower, 1.08%
- CC(O)[C@H]1CNC(=O)C(=O)N1CC1(c2ccccc2)CC1 (stereo not given in full) — lower, -4.3%
- CCCCN(c1nc2ccccc2nc1Cl)S(=O)(=O)c1ccc(C)cc1 — higher, 17.4%
- Cc1c(Cc2ccccc2)c(NCCCO)n2c(nc3ccccc32)c1C#N — lower, 9.57%
- CN(Cc1ccccc1)C(=O)c1cccc(N2C(=O)C3CC=CCC3C2=O)c1 (stereo not given) — lower, -19.5%
- O=C(Nc1ccc(N2CCCC2)cc1)c1ccc(Cl)cc1Cl — lower, -20%
- COC(=O)c1ccc2[nH]c3cccc(/C(=C/c4ccccc4)c4ccccc4)c3c2c1 — lower, -4.3%
- CC(=O)c1sc2nc(C)c3c(c2c1N)CCCC3 — higher, 46.1%
- Nc1nc2ccccc2cc1-c1cccs1 — lower, -2.15%
- CCOC(=O)N1CCN(c2nc(N(c3ccccc3)c3ccccc3)nc(-n3ccnc3)n2)CC1 — higher, 27%
- N#C/C(=C/c1ccc(F)cc1)C(N)=S — lower, -3.23%
- COc1ccc(Oc2ncnc3c2oc2ccc(Br)cc23)cc1 — lower, -5.93%
- CC(=O)Nc1ccc(NC2=CC(=O)c3ccccc3C2=O)cc1 — lower, -3.23%
- CCOC(=O)Cn1c(-c2ccccc2)cc(SC)c(C#N)c1=O — lower, 8.6%
- S=c1[nH]nc(C2CCCCC2)n1/N=C/c1ccc(Br)cc1 — higher, 20.9%
- Cc1ccc(OC(=O)c2cc(C)nn2C(C)(C)C)cc1 — lower, 6.96%
- C(=N\Nc1ccccn1)/c1c[nH]c2ccccc12 — lower, -6.45%
- O=C(Nc1cc(S(=O)(=O)N2CCOCC2)ccc1Cl)c1cc(=O)c2ccccc2o1 — lower, -5.22%
- CC(C)(CN1CCN(c2ccccc2)CC1)NS(=O)(=O)c1ccccc1 — lower, -15.1%

For `CCN1C/C(=C/c2sccc2C)c2nc3ccccc3c(C(=O)O)c2C1`, the Potency was 16.4 µM (active).
In the case of `CC(C)CC(=O)Nc1c2c(nn1-c1cccc(Cl)c1)CS(=O)C2` (stereo not given), the Potency is reported as 58.2 µM (active).
In the case of `CN1C[C@@H]2C(c3ccccc3)C3(c4ccccc4)CC2(C3)[C@H]1c1ccccc1` (stereo not given in full), the Potency is reported as 20.7 µM (active).
With `COc1cc(/C=N/NC(=O)c2c(C)nc3ccc(Cl)cn23)cc(OC)c1OC` the Potency was 3.68 µM (active).
For `Cc1[nH]c2c(C)cccc2c1CN1CCC(CO)(Cc2ccccc2)CC1`, the Potency was 1.84 µM (active).
With `CCN1CCN(CC(=O)Nc2ccc(C(C)=O)cc2)CC1` the Potency was 26 µM (active).
In the case of `COc1cccc(/C=N/NC(=O)c2cc3cc([N+](=O)[O-])ccc3s2)c1O`, the Potency is reported as 46.3 µM (active).
